Hit rate of the full screen: of about 5,500 compounds, about 2,000 (36%) were called active. Inconclusive results (about 18%) are left out. Rule as the data show it: active = normalized growth mostly below about 0.91 (no sharp cut-off); inconclusive = no clear call, values can overlap the other calls; inactive = mostly above about 0.92. The list shows a part of the results.
Assay: chemical genetic growth profiling, strain panel (AID 1159580);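 also: tested at 20 µM; growth read once vehicle control cultures reached saturation at 30 °C; 1 = growth at the plate median or of vehicle wells; lower values mean less growth of the strain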
Settings: growth OD

Measured: normalized growth

C=C[C@@H](C1=CC(=O)C(OC)=C(OC)C1=O)c1ccccc1
active: S. cerevisiae deletion strains, locus YKL160W, strain elf1, active compounds read low 0.401 | S. cerevisiae deletion strains, locus YKL190W, strain CNB1, active compounds read low 0.0937 | S. cerevisiae deletion strains, locus YKR001C, strain vps1, active compounds read low 0.158 | S. cerevisiae deletion strains, locus YLL001W, strain dnm1, active compounds read low 0.794 | S. cerevisiae deletion strains, locus YLL026W, active compounds read low 0.679 | S. cerevisiae deletion strains, locus YLL041C, strain sdh2, active compounds read low 0.811 | S. cerevisiae deletion strains, locus YLR027C, strain aat2, active compounds read low 0.448 | S. cerevisiae deletion strains, locus YLR039C, strain RIC1, active compounds read low 0.361 | S. cerevisiae deletion strains, locus YLR102C, strain apc9, active compounds read low 0.515 | S. cerevisiae deletion strains, locus YLR113W, strain HOG1, active compounds read low 0.719 | S. cerevisiae deletion strains, locus YLR221C, strain rsa3, active compounds read low 0.363 | S. cerevisiae deletion strains, locus YLR258W, strain gsy2, active compounds read low 0.561 | S. cerevisiae deletion strains, locus YLR262C, strain YPT6 (second series), active compounds read low 0.17 | S. cerevisiae deletion strains, locus YLR262C, strain YPT6, active compounds read low 0.195 | S. cerevisiae deletion strains, locus YLR268W, strain sec22, active compounds read low 0.193 | S. cerevisiae deletion strains, locus YLR320W, strain mms22, active compounds read low 0.219 | S. cerevisiae deletion strains, locus YLR342W, strain FKS1 (second series), active compounds read low 0.331 | S. cerevisiae deletion strains, locus YLR342W, strain FKS1, active compounds read low 0.72 | S. cerevisiae deletion strains, locus YLR370C, strain arc18, active compounds read low 0.811 | S. cerevisiae deletion strains, locus YLR371W, strain rom2, active compounds read low 0.285 | S. cerevisiae deletion strains, locus YLR418C, strain cdc73, active compounds read low 0.141 | S. cerevisiae deletion strains, locus YML016C, strain PPZ1, active compounds read low 0.292 | S. cerevisiae deletion strains, locus YMR058W, strain fet3, active compounds read low 0.612 | S. cerevisiae deletion strains, locus YMR078C, strain ctf18, active compounds read low 0.381 | S. cerevisiae deletion strains, locus YMR125W, strain sto1, active compounds read low 0.284 | S. cerevisiae deletion strains, locus YMR129W, active compounds read low 0.659 | S. cerevisiae deletion strains, locus YMR205C, strain PFK2, active compounds read low 0.689 | S. cerevisiae deletion strains, locus YMR223W, strain ubp8, active compounds read low 0.493 | S. cerevisiae deletion strains, locus YMR231W, strain pep5, active compounds read low 0.529 | S. cerevisiae deletion strains, locus YMR307W, strain GAS1, active compounds read low 0.224 | S. cerevisiae deletion strains, locus YNL067W, strain RPL9B, active compounds read low 0.67 | S. cerevisiae deletion strains, locus YNL071W, strain lat1, active compounds read low 0.0795 | S. cerevisiae deletion strains, locus YNL183C, strain NPR1, active compounds read low 0.799 | S. cerevisiae deletion strains, locus YNL209W, strain ssb2, active compounds read low 0.748 | S. cerevisiae deletion strains, locus YNL233W, strain BNI4, active compounds read low 0.121 | S. cerevisiae deletion strains, locus YNL248C, strain rpa49, active compounds read low 0.403 | S. cerevisiae deletion strains, locus YNL271C, strain bni1, active compounds read low 0.88 | S. cerevisiae deletion strains, locus YNL307C, strain MCK1, active compounds read low 0.0762 | S. cerevisiae deletion strains, locus YNL322C, strain KRE1, active compounds read low 0.835 | S. cerevisiae deletion strains, locus YOL012C, strain htz1 0.17 | S. cerevisiae deletion strains, locus YOR061W, strain CKA2, active compounds read low 0.829 | S. cerevisiae deletion strains, locus YOR069W, strain VPS5, active compounds read low 0.314 | S. cerevisiae deletion strains, locus YOR070C, strain gyp1, active compounds read low 0.487 | S. cerevisiae deletion strains, locus YOR083W, strain WHI5, active compounds read low 0.554 | S. cerevisiae deletion strains, locus YOR106W, strain vam3, active compounds read low 0.297 | S. cerevisiae deletion strains, locus YOR136W, strain idh2, active compounds read low 0.675 | S. cerevisiae deletion strains, locus YOR184W, strain ser1, active compounds read low 0.15 | S. cerevisiae deletion strains, locus YOR265W, strain rbl2, active compounds read low 0.686 | S. cerevisiae deletion strains, locus YOR270C, strain vph1, active compounds read low 0.616 | S. cerevisiae deletion strains, locus YOR316C, strain cot1, active compounds read low 0.833 | S. cerevisiae deletion strains, locus YPL051W, strain arl3, active compounds read low 0.384 | S. cerevisiae deletion strains, locus YPL240C, strain hsp82, active compounds read low 0.625 | S. cerevisiae deletion strains, locus YPL241C, strain CIN2, active compounds read low 0.523 | S. cerevisiae deletion strains, locus YPR119W, strain clb2, active compounds read low 0.615 | S. cerevisiae deletion strains, locus YPR163C, strain tif3, active compounds read low 0.151 | S. cerevisiae deletion strains, locus YPR167C, strain met16, active compounds read low 0.456 | S. cerevisiae deletion strains, strain wtn01, active compounds read low 0.196 | S. cerevisiae strains, strain wild type, active compounds read low 0.114
inactive: S. cerevisiae deletion strains, locus YKL009W, strain mrt4, active compounds read low 0.957 | S. cerevisiae deletion strains, locus YKL068W, active compounds read low 1 | S. cerevisiae deletion strains, locus YKL085W, strain MDH1 (second series), active compounds read low 0.936 | S. cerevisiae deletion strains, locus YKL085W, strain MDH1, active compounds read low 0.936 | S. cerevisiae deletion strains, locus YKR026C, strain gcn3, active compounds read low 0.945 | S. cerevisiae deletion strains, locus YKR091W, strain srl3, active compounds read low 0.95 | S. cerevisiae deletion strains, locus YLR058C, strain SHM2, active compounds read low 0.98 | S. cerevisiae deletion strains, locus YLR357W, strain rsc2, active compounds read low 0.901 | S. cerevisiae deletion strains, locus YLR384C, strain iki3, active compounds read low 0.982 | S. cerevisiae deletion strains, locus YML032C, strain rad52, active compounds read low 0.961 | S. cerevisiae deletion strains, locus YML120C, strain ndi1, active compounds read low 0.924 | S. cerevisiae deletion strains, locus YML124C, strain tub3, active compounds read low 0.981 | S. cerevisiae deletion strains, locus YNL250W, strain rad50, active compounds read low 0.916 | S. cerevisiae deletion strains, locus YNL298W, strain CLA4, active compounds read low 0.925 | S. cerevisiae deletion strains, locus YNL322C, strain KRE1 (second series), active compounds read low 0.911 | S. cerevisiae deletion strains, locus YNR049C, strain mso1, active compounds read low 0.986 | S. cerevisiae deletion strains, locus YNR052C, strain pop2, active compounds read low 0.983 | S. cerevisiae deletion strains, locus YOL147C, strain pex11, active compounds read low 0.959 | S. cerevisiae deletion strains, locus YOR001W, strain rrp6, active compounds read low 0.976 | S. cerevisiae deletion strains, locus YOR080W, strain dia2, active compounds read low 1.01 | S. cerevisiae deletion strains, locus YOR144C, strain elg1, active compounds read low 0.962 | S. cerevisiae deletion strains, locus YOR231W, strain MKK1, active compounds read low 0.93 | S. cerevisiae deletion strains, locus YOR290C, strain snf2, active compounds read low 0.911 | S. cerevisiae deletion strains, locus YPL078C, strain atp4, active compounds read low 0.954 | S. cerevisiae deletion strains, locus YPL106C, strain sse1, active compounds read low 0.984 | S. cerevisiae deletion strains, locus YPL256C, strain CLN2, active compounds read low 0.895 | S. cerevisiae deletion strains, locus YPR141C, strain kar3, active compounds read low 0.983
